Bioassay records as filed in PubChem.
Hits are enriched below; roughly 2.7% of the tested compounds scored in any of these assays.
ANO1 activ: TMEM16A chloride channel activators or potentiators, primary screen, cell-based, HTS; Anoctamin-1 (Mus musculus), Q8BHY3; HEK293 TMEM16A/YFP-H148Q/I152L, iodide quench fluorescence; hits give low values; B-score at 10 µM; actives 0.3% (n = 340,000); AID 623877, 2012;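 active means fluorescence-ratio B-score plate-corrected deviation score at least 3 library SD below zero, with starting fluorescence score within 5 deviations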;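 further: channel opened by trigger with iodide after compound preincubation; score built on the fluorescence ratio of max minus min over baseline; more negative score means more quench and so TMEM16A activation or potentiation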
CHT block: inhibitors of human choline transporter CHT; High affinity choline transporter 1 (Homo sapiens), Q9GZV3; B-score at 10 µM; AID 488975, 2010; CHT-expressing cells, membrane potential dye, choline response; hits give low values; actives 0.86% (n = 310,000);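 active means B-score over 3 SD under the library average, and starting fluorescence ratio not unusually high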;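 further: choline stimulus applied at its EC90 after an EC20 pre-addition; B-score computed on integrated fluorescence ratio after choline addition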
IDE cell inh: human IDE inhibitors in live cells, primary screen, fluorescence polarization, HEK cells, FAbetaB substrate; actives 0.41% (n = 320,000); AID 434962, 2010; FAbetaB cleavage; inhibition, % at 5.59 µM; Insulin-degrading enzyme (Homo sapiens), P14735;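 active means percent inhibition above the average of all tested compounds plus 3 SD, set per screening campaign, cut at about 16% in these data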;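 further: IDE supplied by intact live HEK cells; FP after avidin binding of uncleaved biotin substrate so inhibition keeps polarization high; 0% = DMSO wells and 100% = 60 µM reference IDE inhibitor Ii1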
ANO1 block: TMEM16A chloride channel inhibitors, primary screen, cell-based, HTS; HEK293 TMEM16A/YFP iodide influx fluorescence, ionomycin; actives 1.2% (n = 310,000); normalized B-score (activity score, 25-100; higher = stronger inhibition) at 10 µM; Anoctamin-1 (Mus musculus), Q8BHY3;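 active means ratio plate-corrected score three or more library SD toward inhibition, starting fluorescence score within five deviations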;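 further: score derived from kinetic fluorescence span divided by baseline fluorescence per well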
CHT allo act: CHT positive allosteric modulators, primary screen, cell-based, membrane potential dye, choline EC20. CHT-expressing cells; hits give high values; LV-AA mutant CHT in HEK293 cells. B-score at 10 µM. actives 0.49% (n = 310,000). AID 488977, 2010;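 active means initial fluorescence not abnormally high and integrated response B-score, plate-corrected, over 3 SD above library mean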
IDE cell activ: human IDE activators in live cells, primary screen, fluorescence polarization, HEK cells, FAbeta-B substrate. FAbeta-B cleavage; 0% vehicle, 100% cell-free pure enzyme wells. activation, % at 5.96 µM. actives 0.073% (n = 340,000). AID 493087, 2011;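 active means activation above the mean of all tested compounds plus 3 SD, set per screening campaign, cut at about 17% in these data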
TMEM16A reconf: TMEM16A chloride channel inhibitors, confirmation, cell-based, re-confirmation | shares compounds with ANO1 block | HEK293 TMEM16A/YFP-H148Q, iodide quench fluorescence; ionomycin added to raise cell calcium | inhibition, % at 10 µM | actives 39% (n = 2,300) | AID 652189, 2013;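 active means mean duplicate percent inhibition, scaled so buffer wells are 0 and the reference blocker 100, over three buffer SD above buffer mean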
HEK293 Ca mobil: calcium mobilization in TMEM16A/YFP HEK293 cells, confirmation, counter-screen for TMEM16A inhibitor project. AID 652231, 2013. Fluo4 calcium mobilization. shares compounds with ANO1 block. calcium response (% of ionomycin), % at 10 µM. actives 2% (n = 2,300);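 active means duplicate-averaged calcium signal over 20% of the ionomycin maximum, relative to buffer baseline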;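 further: each well's signal is peak minus trough fluorescence divided by its pre-addition baseline; 0% = buffer wells and 100% = ionomycin wells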
Parental YFP cnt: iodide YFP quench changes in parental YFP-HEK293, counter-screen for TMEM16A inhibitor project, cell-based; shares compounds with ANO1 block; ionomycin; AID 652233, 2013; 2,300 tested, under 10 active; YFP ratio F(max-min)/F0 at 10 µM;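 active means yellow fluorescent protein signal ratio exceeding the buffer control mean by over 5 SD of those controls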;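 further: ratio is mean of duplicate wells from kinetic YFP trace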
ClC-1 inh: ClC-1 chloride channel inhibition, selectivity assay for TMEM16A inhibitor project, cell-based, voltage-dependent ClC-1 | shares compounds with ANO1 block | CHO ClC-1-YFP, iodide influx fluorescence quench; iodide control reads 0, buffer control 100 | ratio percent, % at 10 µM | 2,300 tested, under 10 active | AID 652236, 2013;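 active means duplicate-mean ratio percent above the mean of iodide-only control wells, which defines zero, plus 5 of their SD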;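 further: higher percent means stronger block of ClC-1 iodide influx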
Target sequence (P35524 whole entry, looked up): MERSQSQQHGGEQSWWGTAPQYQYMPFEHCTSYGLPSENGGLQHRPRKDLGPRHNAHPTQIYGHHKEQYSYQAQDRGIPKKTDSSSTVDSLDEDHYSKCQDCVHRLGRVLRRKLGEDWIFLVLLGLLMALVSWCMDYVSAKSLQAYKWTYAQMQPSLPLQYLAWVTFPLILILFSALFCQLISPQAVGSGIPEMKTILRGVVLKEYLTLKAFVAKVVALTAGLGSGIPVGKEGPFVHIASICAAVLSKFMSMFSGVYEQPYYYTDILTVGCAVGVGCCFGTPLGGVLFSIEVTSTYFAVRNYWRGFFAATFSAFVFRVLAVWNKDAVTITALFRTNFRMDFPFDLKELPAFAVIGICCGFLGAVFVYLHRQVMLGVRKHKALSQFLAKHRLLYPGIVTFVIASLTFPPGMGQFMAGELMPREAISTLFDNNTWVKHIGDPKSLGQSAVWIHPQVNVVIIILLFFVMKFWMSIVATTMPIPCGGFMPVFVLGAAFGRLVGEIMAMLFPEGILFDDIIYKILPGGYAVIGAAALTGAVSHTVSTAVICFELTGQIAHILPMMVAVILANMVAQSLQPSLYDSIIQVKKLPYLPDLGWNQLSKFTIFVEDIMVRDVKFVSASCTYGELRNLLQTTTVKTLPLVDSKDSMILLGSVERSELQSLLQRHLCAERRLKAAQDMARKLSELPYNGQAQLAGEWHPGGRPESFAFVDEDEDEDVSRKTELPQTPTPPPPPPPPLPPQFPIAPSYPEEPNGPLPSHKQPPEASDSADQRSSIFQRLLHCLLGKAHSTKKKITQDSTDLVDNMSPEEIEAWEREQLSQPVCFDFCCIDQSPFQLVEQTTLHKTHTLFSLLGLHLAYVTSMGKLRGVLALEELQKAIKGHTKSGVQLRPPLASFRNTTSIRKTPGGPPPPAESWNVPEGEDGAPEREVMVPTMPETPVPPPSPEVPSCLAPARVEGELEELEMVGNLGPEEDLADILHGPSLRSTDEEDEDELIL
* marks the source's active call; other numbers are inactive results; i = inactive; . = not tested or not shown.

SMILES	ANO1 activ	CHT block	IDE cell inh	ANO1 block	CHT allo act	IDE cell activ	TMEM16A reconf	HEK293 Ca mobil	Parental YFP cnt	ClC-1 inh
Cc1cc(OCC(=O)NNC(=O)c2cccnc2)cc(C)c1Cl	i	i	.	i	i	-4.9	.	.	.	.
Cc1ccc(S(=O)(=O)Nc2nnc(C(C)(C)C)s2)cc1	i	i	.	i	i	-0.6	.	.	.	.
CC1(c2ccc(OC(F)F)cc2)NC(=O)N(CC(=O)NCCC2=CCCCC2)C1=O (centres undefined)	i	.	1.0	.	.	0.4	.	.	.	.
Cn1cccc1C(=O)NCc1ccccn1	i	.	.	.	.	1.9	.	.	.	.
Cc1ccc(C(=O)N/C(=C/c2cccs2)C(=O)N2CCCCCC2)cc1	i	i	0.1	i	i	4.5	.	.	.	.
CCOC(=O)C(=O)N(CC)C1CCS(=O)(=O)C1 (centres undefined)	i	i	2.0	100*	i	4.3	i	i	-1.01	-17.0
Cc1cccc(OCC(=O)NNc2c3ccccc3nc3ccccc23)c1	i	i	3.9	25*	i	-2.7	i	i	-1.11	-4.5
CCCCOC(=O)n1c(=O)oc2ccc(S(=O)(=O)N3CCCCC3)cc21	i	i	5.0	25*	i	-3.3	20.0%*	i	-1.04	-8.5
O=C(CSc1nnc(N2CCCC2)n1-c1ccccc1Cl)N1CCN(c2ccccn2)CC1	i	.	-3.0	.	.	3.7	.	.	.	.
CN(C)c1ccc(/C=C2/C[N+](C)(C)C/C(=C/c3ccc(N(C)C)cc3)C2=O)cc1	i	.	.	.	.	-15.3	.	.	.	.
Cc1cc(C(=O)CSc2ccc(F)cc2)cc(C)c1OC(=S)N(C)C	i	i	2.9	100*	i	3.9	i	i	-1.37	-8.0
CC1CN(C(=O)c2ccccc2NS(=O)(=O)c2ccc(Cl)cc2)CC(C)O1 (centres undefined)	i	.	3.2	.	.	3.5	.	.	.	.
Cc1noc(C)c1COc1ccccc1C(=O)N(C)Cc1ccco1	i	.	-3.9	.	.	-1.5	.	.	.	.
CCOC(=O)N1CCN(C(=O)c2ccc3c(c2)N(CC)CCS3)CC1	i	i	6.7	i	i	0.0	.	.	.	.
CCN(CC(=O)Nc1c(F)cccc1F)C(=O)c1ccc2ncsc2c1	i	i	5.8	i	i	3.3	.	.	.	.
OC1CCN(c2c3c(nc4cc(-c5cccc(F)c5)nn24)CCCC3)CC1	i	i	9.1	i	i	-1.9	.	.	.	.
Cc1cc(C)n2nc(SCc3ncc(-c4ccccc4)o3)nc2n1	i	i	3.9	100*	i	0.8	i	i	-0.995	-4.5
